# Assay results published in paper PMC5540273 (PLoS ONE, 2017).
# Test system: MARK4
# Conditions: concentration: 1 μM, replicates: in singlicate; n = 1
# 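Note: KINOMEscan kinase panel screen.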
row,Structure (SMILES),%Inh
1,Cc1ccc(C(=O)NCC(N)=O)cc1-n1c(C)cc(OCc2ccc(F)cc2F)c(Br)c1=O,16%
2,CCn1cnc2c(N)ncnc21 [GW345098],0%
3,O=C(NCCNc1ccnc(Nc2ccc(F)cc2)n1)c1cc2ccccc2s1 [GSK1379874],0%
4,Cc1cccc(-c2nc(-c3ccc(S(C)(=O)=O)cc3)sc2-c2ccncc2)c1,31%
5,Cl.Oc1cccc(Nc2ccnc3cc(-c4ccncc4)ccc23)c1 [GW494601],10%
6,O=C(NOCC1CC1)c1ccc(F)c(F)c1Nc1ccc(I)cc1Cl,0%
7,N#Cc1ccc(-c2cc(-c3c[nH]nc3-c3ccccn3)ccn2)cc1 [GW693028],0%
8,Cc1c2ccc(N(C)c3ccnc(Nc4cccc(S(N)(=O)=O)c4)n3)cc2nn1Cc1ccccc1.Cl.Cl [GW787226],36%
9,CN1c2ccc(CNc3ccc(F)cc3)cc2-c2c(cnn2C)S1(=O)=O,11%
10,CC(=O)Nc1ccc(COc2ccc(Nc3ccnc4cc(-c5ccccn5)ccc34)cc2)cc1.Cl [GW440148],0%
11,COCCNC(=O)c1ccc(-c2cc(C(=O)NC3CC3)cc(F)c2C)cc1 [GW868318],9%
12,Cl.Nc1ncnc2occ(-c3ccc(NC(=O)Nc4cc(C(F)(F)F)ccc4F)cc3)c12 [SB-707548],0%
13,N#Cc1c(N2CCOCC2)sc(-c2ccn[nH]2)c1-c1ccc(Cl)cc1,0%
14,COc1cc2ncn(-c3cc(OCc4sccc4Cl)c(C(N)=O)s3)c2cc1OC [GSK448459],0%
15,CNc1ncnc2[nH]ncc12 [SKF-18355],59%
16,O=C1Cc2cc(Nc3nc(NCc4cccc(S(=O)(=O)C(F)(F)F)c4)ncc3C(F)(F)F)ccc2N1,6%
17,CC(C)Oc1ccc2c(-c3ccnc(Nc4ccc(N5CCN(C)CC5)cc4)n3)cnn2n1 [GW696155],59%

row,Structure (SMILES),%Inh
1,NCC(NC(=O)c1cc(-c2cn[nH]c2)c(-c2ccnc3[nH]ccc23)s1)c1ccccc1.O=C(O)C(F)(F)F.O=C(O)C(F)(F)F (stereo not drawn) [GSK1325775],0%
2,CCc1ccnc(/C=C/c2n[nH]c3cc(Sc4ccccc4C(=O)NC)ccc23)c1,21%
3,COc1ccc(COc2cc(-n3cnc4ccccc43)sc2C(N)=O)cc1 [GSK1024304],11%
4,O=c1cc(N2CCOCC2)nc2n(Cc3cccc4ccccc34)ccn12 [GSK2333389],1%
5,Nc1nc(-c2ccc3c(N)n[nH]c3c2)cc(N2CCCC2)n1 [GSK2227430],6%
6,COc1ccc(S(=O)(=O)NC2CCN(c3cc(C)nc(Nc4cccc(C#N)c4)n3)CC2)cc1.O=C(O)C(F)(F)F [GSK1653539],0%
7,Fc1ccc(-c2nn3c(OCC(F)(F)F)cccc3c2-c2ccncc2)cc1 [GW514784],0%
8,Nc1nccc(-c2c(-c3ccc(F)cc3)ncn2C2CCN(CC(F)(F)F)CC2)n1 [SB-236560],4%
9,NS(=O)(=O)CCc1cccc(Nc2nccc(-c3c(-c4cccc(NC(=O)c5c(F)cccc5F)c4)nn4ccccc34)n2)c1 [GSK336735],26%
10,O=C(NCCNc1ccnc(Nc2ccc(F)cc2)n1)Nc1ccccc1F [GSK1379880],0%
11,Cc1ccc(NC(=O)c2ccnc(N3CCN(C)CC3)c2)cc1-c1ccc(C(=O)NCC2CC2)cc1 [GW775604],41%
12,O=c1cc(N2CCOCC2)nc2n(Cc3cccc(Cl)c3Cl)c(C3CC3)nn12 [GSK2358994],4%
13,c1ccc(-c2cc(-c3c[nH]nc3-c3ccccn3)ccn2)cc1 [GW576604],0%
14,COc1ccc(CNC(=O)NC2CCN(c3ccnc(Nc4ccc(OC)cc4)n3)C2)cc1 (stereo not drawn) [GSK1379727],0%
15,C[C@@H](Oc1cc(-n2cnc3ccc(NC(=O)NC(C)(C)C)cc32)sc1C(N)=O)c1ccccc1Cl [GSK346294],9%
16,CN(C1=C(c2ccccc2)C(=O)NC1=O)c1ccccc1 [SB-334860],0%
